Hits are enriched below; roughly 2.5% of the tested compounds scored in any of these assays.
PAX8 inh HTS: inhibitors of PAX8 transcriptional activity in RMG-I cells; AID 652154; RMG-I TPO-luciferase reporter, SteadyGlo, 24 h; 1.2% of 360,000 active; inhibition, % at 12.6 µM;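 active = mean replicate inhibition at least 60% with every replicate also reaching 60%; inconclusive = only one of the two criteria is met; inactive = mean below 60% and not all replicates reaching 60%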;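 note: luciferase light reporting Pax8 driven TPO promoter activity; plate controls were median of neutral control wells for no effect and mitoxantrone controls for full effect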
FXN GAA850 act: increases GAA850 frataxin promoter reporter activity. HEK293 lucGAA850 FXN promoter luciferase reporter, 24 h; percent of 10 µM SAHA response. activation, % at 6 µM. 0.56% of 360,000 active. AID 540364;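 active = activation above the average of all compounds screened plus 3 SD, cutoff fixed separately per campaign, cut at about 7.5% in these data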;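 note: 0% = DMSO wells and 100% = 10 µM SAHA wells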
EWS-Fli inh: inhibitors of EWS/Fli oncoprotein transcriptional activity; inhibition, % at 12.6 µM; AID 651661; A673 NR0B1-luciferase reporter, viability-normalised; 0.67% of 350,000 active;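 active = mean inhibition of at least 50% after viability correction, with every replicate also passing that limit; inconclusive = mean reaches 50% but only one of two replicates passes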;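 note: firefly luciferase signal divided by Alamar Blue viability fluorescence both relative to DMSO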
Env fusion inh: blocks HIV Env-driven cell-cell fusion. HeLa-JRFL Env/CEM21 cell fusion, luciferase. inhibition, % at 12.3 µM. 1.1% of 360,000 active;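 active = mean replicate inhibition score of at least 50 and every replicate individually at or above 50; inconclusive = only one of the two criteria met; inactive = mean below 50 and not all replicates reaching 50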;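 note: 0% = plate neutral controls and 100% = maraviroc near 300 nM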
CFTR F508del cor: correctors of CFTR F508del function in bronchial epithelial cells | CFBE cells, YFP halide quenching; stimulated with forskolin plus potentiator P3; % fluorescence drop versus neutral controls | activity (quench increase), % at 7.58 µM | 0.36% of 350,000 active;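 active = mean added fluorescence quench of at least 8% versus neutral control, with both replicates also reaching 8%; inconclusive = only one of the mean or replicate conditions met; inactive = mean below 8% and not both replicates reaching 8%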;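 note: cells transiently co-express mutant CFTR-F508del with the halide-sensitive YFP; corrector assay measuring rescue of mutant channel to the surface after 24 h compound exposure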
GAA30 counter: counter-screen for GAA850 frataxin promoter activators: GAA30 promoter activation; shares compounds with FXN GAA850 act; HEK293 lucGAA30 FXN promoter luciferase, 24 h; DMSO = 0%, 5 µM ipriflavone = 100%; activation, % at 6 µM; 66% of 1,900 active; AID 588350;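 active = mean activation above the mean of solvent-only control wells plus 3 SD, cut at about 22% in these data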;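 note: counterscreen of GAA850 promoter hits where activity marks nonselective or luminescence artifacts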
FXN GAA850 conf: GAA850 FXN promoter activation confirmation; shares compounds with FXN GAA850 act; HEK293 lucGAA850 FXN promoter luciferase reporter, 24 h; 100% = activation by SAHA; activation, % at 6 µM; 86% of 1,900 active;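 active = mean activation above a set limit taken from the primary screen, cut at about 8% in these data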;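 note: 0% = DMSO wells and 100% = 10 µM SAHA wells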
The depositor's hits bear a star; ? = inconclusive; nt = not tested or not shown; ! = not confirmed by another sample; [ ] = remark or other dose.

SMILES	PAX8 inh HTS	FXN GAA850 act	EWS-Fli inh	Env fusion inh	CFTR F508del cor	GAA30 counter	FXN GAA850 conf
CCCC#Cc1cnc2c(c1)C(=O)N([C@H](C)CO)C[C@H](C)[C@H](CN(C)C(=O)NCCC)O2	nt	nt	-4.9	-6.2[16.7 µM]	0.1	nt	nt
C[C@@H]1CCCCO[C@H](CN(C)Cc2ccncc2)[C@H](C)CN([C@H](C)CO)C(=O)c2cc(NC(=O)CCCN(C)C)ccc2O1	2.5	nt	-7.1	-6.7[16.7 µM]	-2.7	nt	nt
C[C@@H]1CCCCO[C@@H](CN(C)Cc2ccccc2)[C@@H](C)CN([C@@H](C)CO)C(=O)c2cc(NC(=O)Nc3ccc(F)cc3)ccc2O1	10.7	nt	-8.1	-27.9[16.7 µM]	-0.8	nt	nt
CN(c1ccc(OCC(=O)OCC(=O)Nc2ccc(F)cc2)cc1)S(=O)(=O)c1ccc(Cl)cc1	-24.9	-0.8	4.9	-25.8	nt	nt	nt
O=C(O)c1ccc(N/N=C/c2ccnc3ccccc23)cc1	-120.0	9.3*	-135.5	-31.3	-1.3	93.0*	31.8*
Cc1ccc(NC(=O)CSCC(=O)Nc2ccccc2N2CCCCC2)cc1	14.3	11.6*	-8.7	?	-1.3	13.2	13.4*
O=C(C[C@H]1CC[C@@H](NC(=O)C2CC2)[C@@H](CO)O1)NCCCN1CCOCC1	0.4	nt	1.7	-1.5[16.7 µM]	0.2	nt	nt
C[C@@H]1CN([C@@H](C)CO)C(=O)CCCn2nncc2CO[C@@H]1CN(C)C(=O)Nc1ccc(-c2cccs2)cc1	33.6	-0.8	-9.8	27.0	0.4	nt	nt
Cc1ccc(C(=O)OC(C(=O)Nc2ccc(Cl)cc2C(F)(F)F)c2ccccc2)cc1 (centres undefined)	13.1	0.0	0.7	-34.3	nt	nt	nt
CCCCSc1nc2c([nH]1)c(=S)n(C)c(=O)n2C	3.3	19.2*	38.7	-31.9	0.6	13.7	15.1*
CCOC(=O)[C@H]1[C@H]2COc3ccc(Br)cc3[C@@H]2N2C(=O)c3c(C)cc(C)cc3NC(=O)[C@@]12C	16.6	14.4*	6.2	67.0*	-2.3	28.3*	18.6*
CNC[C@H]1Oc2ncc(C3=CCCC3)cc2C(=O)N([C@@H](C)CO)C[C@H]1C	nt	nt	-3.1	0.5[16.7 µM]	-1.6	nt	nt
CCOC(=O)C1=C(COCCN)NC(C)=C(C(=O)OC)C1c1ccccc1Cl (centres undefined)	-11.1	18.9*!	1.8	-9.5	2.4	-5.4	6.3
CCCNC(=O)c1ccccc1NC(=O)c1ccccc1N(C)S(=O)(=O)c1ccccc1	20.0	13.6*	nt	72.3*	nt	8.3	19.0*
O=C(NNC(=S)Nc1ccccc1)c1cccs1	nt	8.3*	nt	nt	nt	74.4*	28.9*
O=C(N/N=C/c1ccccc1)NC1CCCCC1	nt	8.6*	nt	nt	nt	61.7*	20.0*
O=C(Nc1ccccc1F)N1CC(=O)N2[C@H](CO)[C@H](c3ccc(C#CC4CCCC4)cc3)[C@H]2C1	-3.1	nt	1.1	nt	1.2	nt	nt
CC1(Cc2ccc(C(F)(F)F)nc2)C(=O)Nc2cc(-c3ccccc3Cl)ccc21 (centres undefined)	-22.0	13.9*	2.1	70.4*	1.5	11.8	14.4*
O=C1[C@H]2[C@@H](c3ccc(Cl)cc3)N3C(=O)N(c4cccc(Cl)c4)C(=O)[C@@]3(Cc3ccccc3)[C@H]2C(=O)N1C1CCCCC1	17.8	8.2*	8.3	96.8*	-0.6	-9.7	0.4
O=C(C#Cc1ccccc1)c1ccco1	123.7*	12.5*	64.0*	2.5	-5.7	-115.7	-34.8
Oc1ccc(/C=N/Nc2ccnc3cc(Cl)ccc23)c(O)c1	-4.8	12.2*	12.9	-14.6	-7.8	59.7*	18.8*
C[C@H]1CN([C@@H](C)CO)C(=O)c2cc(/C=C/c3ccccc3)cnc2O[C@@H]1CN(C)C(=O)CN1CCOCC1	2.6	nt	3.9	-12.1[16.7 µM]	3.2	nt	nt
Cc1nc(Nc2ccccc2Cl)sc1C(=O)Nc1ccccc1	-42.0	16.3*	-41.0	-2.6	nt	66.6*	20.8*
CCn1c(=O)[nH]c(=O)c2c(N)c(C(=O)c3cc(F)ccc3F)sc21	-70.4	8.7*	19.6	7.7	7.0	23.1*	17.6*
O=C([C@@H]1[C@@H](CO)[C@@H]2Cn3c(ccc(-c4ccccc4F)c3=O)[C@H]1N2C(=O)C1CCC1)N1CCOCC1	nt	nt	0.2	nt	0.7	nt	nt
SMILES	PAX8 inh HTS	FXN GAA850 act	EWS-Fli inh	Env fusion inh	CFTR F508del cor	GAA30 counter	FXN GAA850 conf
Cc1ccc(N2C(=O)CS(=O)C(c3ccccc3)C2=O)cc1C (centres undefined)	-9.3	8.2*	-43.5	-17.8	-0.3	58.1*	16.4*
C[C@H](CO)N1C[C@H](C)[C@H](CN(C)CC2CCCCC2)Oc2ccc(NC(=O)Cn3cnnn3)cc2CC1=O	3.7	nt	0.1	1.8[16.7 µM]	-1.5	nt	nt
O=C1c2ccccc2C(=O)N1CC(=O)N1c2ccccc2CCc2ccccc21	16.0	-0.1	nt	-34.3	nt	nt	nt
CCN1C(=O)[C@H]2[C@@H](c3ccccc3)N3C(=O)N(c4cccc(F)c4)C(=O)[C@@]3(CC(C)C)[C@H]2C1=O	nt	8.8*	nt	nt	nt	25.4*	7.1
Cn1cnc(S(=O)(=O)N2C[C@@H](O)COC[C@@H]3O[C@@H](CC(=O)NCc4cccc(F)c4)CC[C@H]32)c1	-9.4	nt	-6.3	-26.9[16.7 µM]	0.2	nt	nt
O=C(CSc1nnnn1-c1ccc(F)cc1)c1ccc(O)c(O)c1	46.4	11.6*	35.6	6.6	0.4	30.9*	17.4*
Cc1ccc(S(=O)(=O)N(C)c2cc(S(=O)(=O)N3CCOCC3)c(C)cc2C)cc1	6.8	0.6	0.6	16.1	-1.0	nt	nt
CCOc1ccc(OCc2cccc(C(=O)N3CCCCCC3)c2)cc1	35.1	7.8*	?	13.1	nt	104.9*	34.9*
COc1ccc(/C=N/NC(=O)C(C)n2nnc3ccccc32)cc1OC (centres undefined)	nt	8.5*	nt	nt	nt	20.4	10.8*
CCCC(=O)Nc1ccc2c(c1)C(=O)N(C)[C@@H]1CC[C@H](CC(=O)NCCCN(C)C)O[C@@H]1CO2	-5.2	nt	1.6	1.7[16.7 µM]	1.7	nt	nt
CN(C)C(=O)c1cccc(-c2ccc(C3[C@H]4CNC[C@@H]3N4Cc3cc(F)ccc3F)cc2)c1 (some centres undefined)	nt	nt	nt	nt	-3.0	nt	nt
CC(C)=CCC/C(C)=C/C=N/NC(=O)c1ccccc1[N+](=O)[O-]	nt	8.6*	nt	29.7	nt	16.5	5.0
COc1ccccc1N1CCN(CCCC(=O)c2ccc(F)cc2)CC1	-4.4	0.4	-4.3	-10.8	0.4	nt	nt
C[C@@H]1CCCCO[C@H](CN(C)C(=O)Cc2ccccc2)[C@@H](C)CN([C@@H](C)CO)C(=O)c2cc(NC(=O)NC3CCCCC3)ccc2O1	20.9	nt	10.5	-31.9[16.7 µM]	3.2	nt	nt
Cc1nc2ccc(-c3nc4ccccc4[nH]3)cc2[nH]1	8.2	7.8*	-5.0	-124.6	nt	128.7*	37.9*
C[C@H](CO)N1C[C@H](C)[C@@H](CN(C)S(=O)(=O)c2ccc(Cl)cc2)Oc2ccc(NC(=O)C3CC3)cc2CC1=O	-10.7	nt	3.9	nt	-3.0	nt	nt
O=C(C[C@H]1C=C[C@@H](NC(=O)CN2CCOCC2)[C@H](CO)O1)NCc1cccc(F)c1	11.7	nt	0.3	-2.6[16.7 µM]	0.8	nt	nt
CCC(=O)Nc1ccc(N2CCCCC2)cc1	nt	3.6	nt	nt	nt	nt	nt
